For 53 compounds, INHIBITION results are on record in ChEMBL document CHEMBL4513216, “Probing the Open Global Health Chemical Diversity Library for Multistage-Active Starting Points for Next-Generation Antimalarials” (ACS Infect Dis, 2020).

In all, about 69,000 compounds went through this assay and about 8,600 (12%) showed an effect of 50% or more. What follows is part of a selection rich in strong results, with near analogues and random picks from the rest.

The test system of this experiment is Plasmodium berghei. Nature of the experiment: Screen against P. berghei liver stage (PbLuc), transformed with Luciferase, at 10uM. The class given is functional, HepG2. Conditions: tested at 10 uM.
Regarding `CC(=O)NCCc1ccc(S(=O)(=O)Nc2ccc(C)cc2F)s1`, the INHIBITION was -44.2%.

Consider `O=C(c1ccc2c(c1)OCO2)N1CCC(Nc2cccnn2)CC1`, for which the INHIBITION came to 31.9%.

For the compound `c1ccc(Cc2nc(CNC3CCOC4(CCOCC4)C3)no2)cc1` (stereo not drawn), the INHIBITION is reported as -40.7%.

For the compound `CNc1cc(C2CN(C(=O)c3ccccc3)CCO2)nc(C)n1` (stereo not drawn), the INHIBITION amounted to 23.9%.

On to `CN1CCCC1c1ccnc(-c2ccccn2)n1` (stereo not drawn), for which the INHIBITION was found to be -5.8%.

As for `CN1CCN(C(=O)[C@@H]2CN(C)C[C@]23COc2ccc(F)cc2C3=O)CC1`, the INHIBITION is 24.2%.

For the compound `CCNC(=O)[C@@H]1C[C@H](N)CN1c1cc(CC)nc(N(C)C)n1`, the INHIBITION is on record as -69.6%.

For the compound `Cc1cc(C)c(CNC(=O)C(C)Oc2ccccc2C#N)c(=O)[nH]1` (stereo not drawn), the INHIBITION is 37.9%.

Consider `COc1cccc(S(=O)(=O)NC2CNC(=O)C2)c1` (stereo not drawn), for which the INHIBITION is -12.2%.

`COCCN1CCO[C@H]2CN(C(=O)c3cccs3)C[C@H]21`: the INHIBITION was found to be 77.7%.

As to `COc1ccccc1-c1nc(C(=O)N(C)C)n2ccncc12`, the INHIBITION is recorded as 30.8%.

`CCn1ncnc1C(C)Nc1cc(C2CCNCC2)nc(C)n1` (stereo not drawn): the INHIBITION is reported as -63.5%.

`O=C(c1cnc(-c2ncccn2)s1)N1CCCC(n2cccn2)C1` (stereo not drawn): the INHIBITION came to 21%.

For the compound `CC(C)(C)CCN1CCC(c2nnc(Cn3cccn3)n2C2CC2)CC1`, the INHIBITION is given as 32.2%.

Take `CCCN(CC(=O)OC)S(=O)(=O)c1cnc2c(c1)c(C)nn2C`: the INHIBITION amounted to 57.6%.

On to `CCOc1cc([C@H]2N[C@@H](c3nc(C)cs3)Cc3ccsc32)ccc1OC`, for which the INHIBITION came out at 75%.

Take `Cc1ccc(-c2nc(CN3CCN(CC(=O)N(C)C)CC3)cs2)o1`: the INHIBITION is 15.3%.

Regarding `Cc1noc(CN(Cc2cccs2)C2CCS(=O)(=O)C2)n1` (stereo not drawn), the INHIBITION turned out to be 49.8%.

On to `COCCN1CCN(c2cc(OC)ncn2)Cc2ccc(C)nc21`, for which the INHIBITION amounted to 30.3%.

In the case of `O=C(C1CCCO1)N1CCc2ncnc(NC3CCC3)c2CC1` (stereo not drawn), the INHIBITION is recorded as -29.5%.

With `CC(C)N1CCC(c2cc(C(F)(F)F)n3ccnc3n2)CC1`, the INHIBITION was determined as 15.9%.

As for `CCN1CCC(CNC(=O)C2(c3cccc(C)c3)CC2)C1` (stereo not drawn), the INHIBITION came out at 37%.

Regarding `O=C(COCCc1ccccc1)N1CCCC(n2cncn2)C1` (stereo not drawn), the INHIBITION amounted to 7.12%.

Consider `COc1cc(S(=O)(=O)N2C[C@@H](C)[C@@](C)(O)C2)c(C)cc1C`, for which the INHIBITION came to 54.5%.

Consider `COc1cccc(CN2CCCCC2CN2CCOCC2)c1F` (stereo not drawn), for which the INHIBITION came to 60.4%.

Consider `COc1cccc(N2CCN(Cc3ncc[nH]3)CC2=O)c1`, for which the INHIBITION was determined as -26.5%.

As for `COc1cccc(CC(=O)NCCc2nnc3n2CCCCC3)c1`, the INHIBITION is recorded as -11.3%.

As to `CC(=O)N1CCC(NC(=O)c2ccc3c(c2O)OC(C)(C)C3)CC1`, the INHIBITION is 48.2%.

Regarding `Cc1ccc(CN2CCOC3(COCCN(S(C)(=O)=O)C3)C2)o1` (stereo not drawn), the INHIBITION is 15.4%.

With `CC(=O)c1cc(Br)cc(F)c1OCC(=O)NC(C)C`, the INHIBITION is reported as 56.9%.

In the case of `Cc1nn(C)c(C)c1C(=O)NC(C)CC(=O)c1cccs1` (stereo not drawn), the INHIBITION is given as 61.4%.

As to `CN1CCCN(C(=O)c2cc(CN(C)CCc3ccccc3)on2)CC1`, the INHIBITION was determined as 53.3%.

On to `COc1ccccc1Cc1cncc(N2CC(C(=O)O)C2)n1`, for which the INHIBITION is 10%.

With `COCC1CN(Cc2ccc(C)o2)Cc2nnn(C)c21` (stereo not drawn), the INHIBITION is recorded as -102%.

Regarding `Cc1noc(C)c1CN1CC2(CCCCN2C)CC1=O` (stereo not drawn), the INHIBITION is 39.3%.

Take `CCc1ccc(CN2CCNC(C(=O)N3CCN(C)CC3)C2)nc1` (stereo not drawn): the INHIBITION is given as -14.1%.

`COCCn1ccnc1CN(Cc1ccccn1)Cc1sccc1C`: the INHIBITION is on record as 71%.

`CC(C)c1n[nH]c(C2CN(C(=O)CCn3ccccc3=O)CCO2)n1` (stereo not drawn): the INHIBITION amounted to 5.97%.

Consider `COc1cccc(C(=O)N2CCN(Cc3nc(C(C)C)no3)CC2)c1`, for which the INHIBITION is 43.3%.

Consider `CN(C)C(=O)C1CCc2nnc(C(C)(C)C)n21` (stereo not drawn), for which the INHIBITION is -7.25%.

For the compound `Cc1ccc(C(=O)NC2CCN(Cc3noc(CC(C)C)n3)CC2)s1`, the INHIBITION is reported as 71.8%.

For `CCc1n[nH]c(C2CN(C(=O)CCn3ccccc3=O)CCO2)n1` (stereo not drawn), the INHIBITION is listed as -22.9%.

On to `CC(=O)N1CCC(Oc2ccc(C#N)cn2)CC1`, for which the INHIBITION was determined as -43.5%.

As to `CN(C)CCOCc1nnc2n1CCN(Cc1cccs1)CC2`, the INHIBITION stood at -35%.

Turning to `Cc1cccc(N(CCC(N)=O)C(=O)c2cc(-n3cccn3)ccn2)c1`, the INHIBITION is reported as 8.92%.

For the compound `Cn1nc(C2CN(C(=O)c3cccnc3)C2)c2nccnc21`, the INHIBITION is 32.8%.

For the compound `C[S+]([O-])c1ccc(CNc2ccc(F)cc2OC(F)F)cc1` (stereo not drawn), the INHIBITION is 38.5%.

Take `COc1ccc(C(CNC(=O)NCc2csc(C)n2)N(C)C)cc1` (stereo not drawn): the INHIBITION is 23.5%.

As to `COCC1c2c(cnn2CC2CC2)CCN1Cc1nccs1` (stereo not drawn), the INHIBITION is on record as 7.11%.

For `O=C(O)c1cnc(N2CCC(O)CC2)nc1COc1ccc(F)cc1`, the INHIBITION came out at 46.1%.

As to `COc1ncccc1NC(=O)N(CC(C)C)C1CC1`, the INHIBITION is listed as -2.19%.

As for `CN(C)S(=O)(=O)c1ccc(=O)n(CC2CCCCO2)c1` (stereo not drawn), the INHIBITION is on record as 4.52%.

On to `CC(C)c1noc(OCc2cccc(S(=O)(=O)N(C)C)c2)n1`, for which the INHIBITION was 37.8%.
